This is a sample that favours compounds with a hit; in the whole collection about 2.1% have one here.
HSV augment: enhancers of HSV replication in host cells, fold increase, host cell viability; HSV replication augmentation in cells; maximum fold increase; 0.005% of 220,000 active; AID 1956, 2009; in the data active means maximum fold increase above about 1.5; tested in PC3 cells
Arbovirus anti: antivirals against arbovirus infection, primary screen, cell-based, full library, 10K replicate subset. AID 1251, 2008. inhibition, % at 10 µM. 0.37% of 200,000 active. arbovirus infection cell-based antiviral screen; in the data active means inhibition above about 30%
m-calpain inh: inhibitors of pig calpain II, primary screen, biochemical, fluorogenic peptide substrate, 1536-well; purified calpain II, 30 min; inhibition, % at 16 µM; 0.37% of 220,000 active;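 active means inhibition above about 50%, limit read from the data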
ROMK primary: ROMK potassium channel modulators, primary screen, cell-based, thallium flux, MLSMR library. ATP-sensitive inward rectifier potassium channel 1 (Homo sapiens), P48048. Tet-inducible ROMK, thallium flux fluorescence; actives lie on both sides. B-score at 10 µM. 2% of 130,000 active. AID 1918, 2009;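 active means signal ratio slope over the read window, or its plate-corrected B-score, at least 3 SD from the plate mean, either direction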;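 further: B-score of the F/F0 ratio slope over 7 to 12 s after thallium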
Target sequence (P48048 whole entry, looked up): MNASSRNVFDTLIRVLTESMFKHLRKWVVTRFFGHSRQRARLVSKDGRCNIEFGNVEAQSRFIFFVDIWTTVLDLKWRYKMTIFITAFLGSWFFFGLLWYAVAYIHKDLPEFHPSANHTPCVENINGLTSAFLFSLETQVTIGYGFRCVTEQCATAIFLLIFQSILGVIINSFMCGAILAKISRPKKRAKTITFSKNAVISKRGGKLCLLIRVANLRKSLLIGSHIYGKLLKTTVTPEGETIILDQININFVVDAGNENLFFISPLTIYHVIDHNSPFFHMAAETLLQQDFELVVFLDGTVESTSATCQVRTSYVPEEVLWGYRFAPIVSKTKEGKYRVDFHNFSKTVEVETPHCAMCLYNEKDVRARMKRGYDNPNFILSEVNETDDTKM
Efa HMGR inh: inhibitors of E. faecalis class II HMGR, primary screen, biochemical, Enterococcus faecalis. HMG-CoA reductase (Enterococcus faecalis, mvaE). inhibition, % at 10 µM. purified E. faecalis HMGR, NADPH absorbance 340 nm kinetic. AID 1066, 2008. 0.41% of 190,000 active;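 active means inhibition above a set limit, the median over all tested compounds plus 3 SD, cut at about 9.5% in these data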;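 further: enzyme runs in reverse so mevalonate oxidation gives rising NADPH absorbance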
Hits are given with their value; . = inactive; ? = inconclusive; / = no result given; + = active, no number.

SMILES | HSV augment | Arbovirus anti | m-calpain inh | ROMK primary | Efa HMGR inh
O=C(Cc1ccc(-n2cccc2)cc1)NCc1ccccc1Cl | . | . | . | . | .
O=C(Nc1ccc(S(=O)(=O)Nc2nccs2)cc1)c1cnc(Cl)c(Cl)c1 | . | / | . | / | /
CCNC(=S)N(CCc1c(C)[nH]c2ccc(Cl)cc12)Cc1ccco1 | . | . | 59 | . | .
O=C1c2ccccc2NC(c2ccc(-c3ccc(Br)cc3)o2)N1O (configuration not stated) | . | . | . | / | .
Cc1[nH]c(=O)c(C(=O)/C=C/c2ccccc2F)c2c1CCCC2 | . | . | . | . | .
COCC1CCN(Cc2cn[nH]c2-c2cc(OC)c(OC)c(OC)c2)CC1 | . | . | . | . | 10.7
O=C(O)c1ccccc1N/N=C\c1ccnc2ccccc12 | . | 31.2 | . | . | .
CN(Cc1nc(-c2cnccn2)no1)C1CC(C)(C)NC(C)(C)C1 | . | . | . | . | 18.2
C/C=C/c1ccc(OCCCCOc2ccccc2C(C)=O)c(OC)c1 | . | 35.7 | . | / | .
CCOC(=O)/C(C#N)=C/c1ccc(SC)cc1 | . | . | . | . | 14.0
CC1(C)CC(=O)C2=C(C1)OC1=C(C(=O)CC(C)(C)C1)C2c1ccc(O)c([N+](=O)[O-])c1 | . | . | . | . | .
COc1cc(/C=C2\SC(=O)N(c3cccc(Cl)c3)C2=O)cc([N+](=O)[O-])c1O | . | . | 65.9 | . | .
Cc1ccccc1N(CC(=O)N/N=C/c1cc(C)n(-c2ccccc2C)c1C)S(C)(=O)=O | . | . | . | 8.5 | .
CN1CCN(S(=O)(=O)c2ccc(NC(=S)NC(=O)c3ccc(Cl)cc3)cc2)CC1 | / | 48.6 | . | . | .
O=C(O)CC12CSc3[nH]c(=O)sc3C1c1ccccc1OC2=O (configuration not stated) | . | . | 54 | / | .
Cc1csc(NC(=O)c2ccc(C)c(S(=O)(=O)N3CCCCC3)c2)n1 | . | 31.0 | . | / | .
CC(=O)Nc1ccc(NC(=O)CSc2ccc([N+](=O)[O-])cn2)cc1 | . | / | . | / | /
COc1cccc(N(C(=O)CCl)C(C(=O)NCCc2ccccc2)c2cccs2)c1 (configuration not stated) | . | . | . | . | .
CCOC(=O)CCNC(=O)Nc1ccc2nc(C)n(Cc3cccc(Cl)c3)c(=O)c2c1 | . | . | 65.6 | / | .
CCN(C(=O)Cn1c(=O)n(-c2cc(OC)c(OC)c(OC)c2)c(=O)c2ccccc21)c1cccc(C)c1 | . | . | . | . | .
OCCNCc1ccc(OCc2ccc(Cl)cc2Cl)cc1 | . | . | . | . | .
S=C(Nc1ccccc1Oc1ccccc1)Nc1cccc(Cl)c1Cl | . | . | 55 | / | .
O=[N+]([O-])c1ccc(N/N=C/c2sc(N3CCOCC3)nc2-c2ccccc2)c(S(=O)(=O)Nc2ccccc2Cl)c1 | . | . | . | -5.04 | .
O=C(/C=C/c1cccs1)c1ccc(NC(=O)c2ccccc2F)cc1 | . | . | . | / | 17.7
CCc1cc2c3c(c1)C(C)CC(C)(C)N3C(=O)/C2=C1\SC(=O)NC1=O (configuration not stated) | . | / | 56.9 | / | /
SMILES | HSV augment | Arbovirus anti | m-calpain inh | ROMK primary | Efa HMGR inh
Cc1cccc(S(=O)(=O)c2c(N)n(Cc3ccco3)c3nc4ccccc4nc23)c1 | ? | . | . | -2.89 | .
COc1ccc(OC)c(/C=C/C(=O)NCCc2nc3ccccc3[nH]2)c1 | . | / | . | / | /
O=C1c2cccc3cccc(c23)C(=O)N1CCN1CCN(C(=S)Nc2ccc(Cl)cc2)CC1 | . | . | 53.8 | / | .
Cc1ccc(OCC(=O)Nc2ccccc2N2CCOCC2)c(C)c1 | . | . | . | / | .
c1cc2c(cc1C1CCCCC1)c1c3n2CCCNC3CCC1 (configuration not stated) | . | . | . | . | .
COC(=O)C1=C(C)N(C)C(=S)N(C)C1c1ccc(OC)cc1 (configuration not stated) | . | . | . | . | 12.2
CN(Cc1nc(-c2cnccn2)no1)CC1(c2ccccc2)CC1(C)C (configuration not stated) | . | . | . | . | .
COc1cc(/C=N/NC(=O)C2(O)c3ccccc3-c3ccccc32)ccc1O | . | . | . | . | .
Cc1noc(C)c1CSc1nc2ccccc2nc1NS(=O)(=O)c1ccc(Cl)cc1 | . | . | . | -3.13 | .
CCN1CC=C2C(C#N)=C(N)C(C#N)(C#N)[C@H](c3cccc(OC)c3OC)[C@H]2C1 | . | . | / | / | .
CC(C)n1nc(Cc2cccc3ccccc23)c(C#N)c1N | . | / | / | / | /

Assay outcomes from PubChem.
